# Experimental data published in PubChem BioAssay AID1458 (National Center for Advancing Translational Sciences (NCATS), 2008).
# Out of some 210,000 compounds screened, about 5,900 (2.8%) were called active. Inconclusive results (about 5%) are left out. This excerpt belongs to a sample that is enriched for actives. Unmarked numbers belong to inactive results. Calls follow the shape of the dose curve; as a rule, active = well fitted activation curve with a large enough effect; inconclusive = small, poorly fitted or top-dose-only effect; inactive = no such curve, though single readings can be large or run the other way.
# Experiment: qHTS Assay for Enhancers of SMN2 Splice Variant Expression; also: nearly all actives have a fitted effect of over 55% in size; as to activity change, positive = activation: % of control where 0% means no effect
# Conditions: HEK293 SMN2-luciferase splicing reporter, luminescence, 30-36 h; series mostly up to 46.1 µM; activity change, positive = activation: at the top concentration
# In short: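 qHTS luciferase splicing reporter: luminescence rises when SMN2 exon 7 is included in transfected HEK293 cells. Compound exposure lasted 30-36 h at 37C, with 4.5 mM final sodium butyrate as control, followed by a ONE-Glo read.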
# Potency is read from the fitted curve at half-maximal effect.
SMILES,"activity change, positive = activation",Potency
COC(=O)c1cc(NC(=O)c2sc3ccccc3c2Cl)cc(C(=O)OC)c1,-2.69%,–
CCNS(=O)(=O)c1ccc(NC(=O)CSc2nc(-c3ccco3)cc(C(F)(F)F)n2)cc1,-10.1%,–
CCCCn1cc(S(=O)(=O)c2ccc(OCC)cc2)c(=O)c2cc(OC)c(OC)cc21,7.93%,–
CCN(C(=O)c1sc2cc(OC)ccc2c1Cl)c1ccccc1,-48.3%,–
COc1cc(Br)cc2cc(S(=O)(=O)c3ccccc3)c(=O)oc12,3.68%,–
Cc1cc(C(=O)OCC(=O)Nc2nnc(C(C)C)s2)c2ccccc2n1,10.4% [at 1.84 µM],–
O=C(CSc1nnc(Nc2ccccc2)s1)Nc1cccnc1Cl,5.82%,–
COc1ccccc1N1CCN(C(=O)c2cc(-c3ccc(Cl)c(Cl)c3)on2)CC1,7.06%,–
COc1ccc(CCNc2nc(-c3cccc(NC(C)=O)c3)cs2)cc1OC,-26.4%,–
COc1ccc(-c2nc3ccccc3o2)cc1NC(=O)c1cc([N+](=O)[O-])ccc1N1CCOCC1,12.9%,–
COc1cccc(NC(=O)N2CCN(C(=O)c3nsc4ccccc34)CC2)c1,-19.1%,–
COC(=O)N1C(/C=C/C=C/c2ccc(OC)cc2)=Cc2ccccc2C1CC(C)=O (stereo unspecified),-7.94% [at 9.22 µM],–
O=C(CSc1oc(-c2ccco2)nc1S(=O)(=O)c1ccccc1)c1ccc(Cl)cc1,5.8%,–
CSc1nc2ccc(NC(=O)c3c(F)cccc3F)cc2s1,–,12.6 µM (active)
CCc1ccc(S(=O)(=O)Nc2cc3c(C(=O)OCc4ccccc4)c(C)oc3c3ccccc23)cc1,-8.12%,–
CC(C)CC(=O)NC(=S)Nc1cc(C(=O)O)ccc1Cl,22.3%,–
O=C(CSc1ccccc1)Nc1ccc(NC(=O)c2ccco2)cc1,3.71%,–
CC(C)(C)NC(=O)Cn1cnc2cc([N+](=O)[O-])ccc2c1=O,-7.49%,–
CCOc1ccccc1NC(=O)CCS(=O)(=O)c1cccc2nsnc12,7.78%,–
CCc1ccc(NC(=O)c2sc3nc4c(cc3c2N)CN(CC)CC4)cc1,-16.2%,–
CC(C)CNC(=O)C(=O)Nc1ccc(N(C)C)cc1,–,11.2 µM (active)
CN(Cc1ccccc1)C(=O)c1cn(C)c2ccc(S(=O)(=O)N3CCCCC3)cc2c1=O,1.18%,–
Cc1ccc(NC(=O)C(Cc2ccccc2)NS(=O)(=O)c2ccc3c(c2)oc(=O)n3C)cc1C (stereo unspecified),-9.69%,–
Cc1cc2nc(-c3ccc(NC(=O)c4cccnc4)cc3)oc2cc1C,–,12.6 µM (active)
C=Cc1ccc(Cn2c(C(=O)OC)cc3sc(C)cc32)cc1,18.4%,–
CC(C)Cc1cc(C(=O)NCCc2ccccc2)no1,–,12.6 µM (active)

SMILES,"activity change, positive = activation",Potency
O=C(c1cccc2ccccc12)N1CCN(c2ccccc2F)CC1,-6.5%,–
N#Cc1cccc(NC(=O)COC(=O)c2ccccc2C(=O)c2ccc(Cl)c([N+](=O)[O-])c2)c1,-115%,–
CCc1nc2c(cnn2-c2ccc(C)cc2)c(=O)n1-c1ccc(C)cc1,-22.3%,–
O=C(Nc1cc(C(F)(F)F)ccc1Cl)c1ccc2c(c1)CCN2S(=O)(=O)c1ccccc1,2.17%,–
CCN1CCN(c2ccc(NC(=O)c3cnccn3)cc2)CC1,–,11.2 µM (active)
CC(C)CC(=O)NC(=S)NCc1ccccc1,12.2%,–
O=C(O)CCCCc1nc2ccccc2s1,11.6%,–
NC(=O)c1ccccc1NC(=O)c1ccccc1F,10.5%,–
O=C(c1cnn2ccccc12)N1CCc2ccccc21,–,11.2 µM (active)
Cc1ccsc1C(=O)N/N=C/c1ccc([N+](=O)[O-])cc1,–,12.6 µM (active)
O=C(c1ccc2c(c1)N(Cc1ccc(Cl)cc1)C(=O)c1ccccc1S2(=O)=O)N1CCCCC1,-11.6%,–
O=C(Cc1ccccc1)NNC(=O)C1CCN(c2ncccn2)CC1,4.38%,–
Cc1nc(-c2ccc(NC(=O)c3cccs3)cc2)cs1,–,3.16 µM (active)
O=C(NCCC1=CCCCC1)c1ccc(Cl)c([N+](=O)[O-])c1,9.41%,–
COc1ccc(Cn2cc(C(=O)c3ccc(C)cc3)c(=O)c3cc(OC)c(OC)cc32)cc1,-5.96%,–
CCc1ccc(CN(Cc2ccco2)C(=O)c2ccccc2Cl)cc1,-13.4%,–
COc1ccc(CCNC(=O)CCCn2c(=O)c3ccccc3n(Cc3ccc(C)cc3)c2=O)cc1OC,-6.14%,–
CCSc1ccccc1C(=O)Nc1ccc2c(c1)OCO2,27.2%,–
COc1cc2c(=O)c(S(=O)(=O)c3ccc(C(C)C)cc3)cn(Cc3ccccc3C)c2cc1OC,-15.4%,–
Cc1ccc(Cl)cc1NC(=O)CCS(=O)(=O)c1ccc(Br)s1,-15.5%,–
COc1ccc2c(c1)Cc1sc(NC(=O)c3ccccc3Br)nc1-2,-19.7%,–
CCN(CC)c1ccc(C2C(C(N)=O)=C(C)Nc3nc(SCc4ccccc4)nn32)cc1 (stereo unspecified),7.44%,–
O=C(O)c1ccc(N/N=C/c2cn(-c3ccccc3)nc2-c2cccs2)cc1,–,7.94 µM (active)
CCCC12CN3CC(C)(CN(C1)C3c1ccccc1Cl)C2=O (stereo unspecified),3.3%,–
CCOC(=O)CSc1nc2ccc(C)cc2[nH]1,-0.138%,–
O=C(Cc1cccc2ccccc12)NCCC1=CCCCC1,-1.2%,–

SMILES,"activity change, positive = activation",Potency
CC1=C(C(=O)OCC(C)C)C(c2ccc(OCc3ccccc3)cc2)N2C(=O)CCSC2=N1 (stereo unspecified),-4.32%,–
Cc1ccc(C)c(Nc2nnc(-c3ccc(C)c(S(=O)(=O)N4CCCCC4)c3)c3ccccc23)c1,-14.7%,–
COc1ccc(Nc2ncc(C(=O)Nc3cc(C)ccc3OC)c3ccccc23)cc1,3.77%,–
Nc1nnc(SCC(=O)Nc2ccc3nc(SCC(=O)Nc4ccccc4)sc3c2)s1,-3.96%,–
Clc1ccc(-c2nnc(SCc3nc4ccccc4s3)o2)cc1,32.9%,–
CCOc1c(CNCc2ccc(C(=O)O)cc2)cccc1OC,0.734%,–
COc1cccc(-c2cc(C(=O)N3CCN(c4ccccc4OC)CC3)no2)c1,-3.29%,–
O=C(NC1=NCCS1)[C@H](Cc1ccccc1)N1C(=O)c2ccccc2C1=O,-21.6%,–
CCn1cc(C(=O)N(C)Cc2ccccc2)c(=O)c2cc(S(=O)(=O)N3CCCCCC3)ccc21,-2.11%,–
COc1ccc(S(=O)(=O)NCCc2cc3ccc(C)c(C)c3[nH]c2=O)cc1,4.46%,–
O=C(Cc1ccc(Cl)cc1)Nc1ccc2nn(-c3ccc(Cl)cc3)nc2c1,20.2%,–
S=C(NCCc1ccccc1)N1CCCCC1,–,11.2 µM (active)
Cn1c(=O)c2sccc2n2c(CCC(=O)NCc3ccccc3Cl)nnc12,1.76%,–
CCc1nn(CC(=O)N2CCN(c3cc(C)ccc3C)CC2)c(=O)c2cc3occc3n12,2.38%,–
CC(=O)Nc1ccc(-c2csc(NC(=O)Nc3ccccc3)n2)cc1,-80.3%,–
CC(C)(C)c1ccc(/C=C/C(=O)NC2CCS(=O)(=O)C2)cc1 (stereo unspecified),-25.1%,–
COc1ccc(-c2cc(C(F)(F)F)nc(SCC(=O)N(C)Cc3ccccc3)n2)cc1OC,-25.9%,–
COc1ccccc1Cc1nc(-c2ccc(C)cc2)no1,-16.6%,–
O=c1cc(CSc2ccc(Cl)cc2)nc(N2CCOCC2)[nH]1,2.6%,–
Cc1cccc2c1N(CCOc1ccccc1)C(=O)C2=O,-9.26%,–
O=C(Nc1cccc(NC(=O)c2ccc(Br)cc2)c1)c1ccccc1,1.19%,–
Cc1ccc(N/N=C2\COC(C)(C)CC2=O)cc1,–,11.2 µM (active)
Cc1ccccc1Nc1nnc(SCC(=O)c2cc3ccccc3o2)s1,-3.61%,–
CCN(CCCNC(=O)c1cc(Nc2ccc(OC)cc2)nc2ccccc12)c1cccc(C)c1,-7.3%,–
CCC(C)[C@@H](N)C(=O)O (stereo partly specified),0.053%,–
COc1ccc(N2CCN(Cc3nc4c(c(=O)[nH]c(=O)n4C)n3Cc3ccc(Cl)cc3)CC2)cc1,-0.446%,–

SMILES,"activity change, positive = activation",Potency
COc1ccc2[nH]c(=O)c(-c3noc(-c4ccc(F)cc4)n3)cc2c1,17%,–
CCOc1cc(C2c3c(-c4ccc(Br)cc4)n[nH]c3C(=O)N2c2ccc(Cl)cc2)ccc1O (stereo unspecified),-31.4%,–
Cc1cccc(-n2c(C)cc(/C=N\NC(=O)c3cccs3)c2C)c1,–,2 µM (active)
CC1=Nc2cc(C(=O)N3CCC(C)CC3)ccc2Sc2ccc(Cl)cc21,-32.5%,–
O=C(c1ccc(C(F)(F)F)cc1)N1CCC(c2nc(-c3ccc(S(=O)(=O)N4CCCC4)cc3)no2)CC1,2.89%,–
COc1ccc(CNC(=O)c2cc3c(=O)[nH]c4ccc(C)cc4c3s2)c(OC)c1,2.14%,–
CCCCCn1c(=O)[nH]c2cc(C(=O)Nc3cc(C)cc(C)c3)ccc2c1=O,-0.402%,–
CC(C)=C(NC(=O)c1ccccc1)C(=O)N/N=C(\C)c1ccccc1O,-18.1%,–
COc1ccc(NC(=O)c2sc(N)nc2-c2ccccc2)cc1,11.7%,–
CCc1c(C)sc(NC(=O)/C=C/c2ccc3c(c2)OCO3)c1C(=O)OC,-23.9%,–
COc1ccc(-n2c(=O)c3sc4ccccc4c3n(CC(=O)Nc3cccc(C)c3)c2=O)cc1,13.3%,–
COc1ccc(C(=O)Nc2nonc2-c2ccc(OC)c(OC)c2)cc1Cl,-19%,–
CCOC(=O)c1nn(-c2cccc(C)c2)cc1C(=O)c1ccccc1,–,10 µM (active)
COc1ccc(-c2csc(Cc3nc(O)cs3)n2)cc1,–,11.2 µM (active)
CCOc1ccc(Nc2c(S(=O)(=O)c3ccccc3)cnc3ccccc23)cc1,-35.9%,–
O=C(NC1CC1)c1ccc(-c2ccccc2)cc1,–,11.2 µM (active)
CCOC(=O)c1ccc(NC(=O)CCn2c(=O)oc3ccccc32)cc1,-14.6%,–
CCOC(=O)c1cn(Cc2cccc(C)c2)nn1,0.18%,–
O=Cc1ccc(OCc2cn3ccccc3n2)cc1,–,11.2 µM (active)
CCC(=O)Nc1cccc(NC(=O)c2cccnc2)c1,-15.2%,–
Cc1ccnc(NC(=O)c2ccc(NC(=O)c3ccco3)cc2)c1,–,10 µM (active)
O=C(Nc1ccc2c(c1)OCCO2)c1ccc(Cl)c(S(=O)(=O)N2CCCCC2)c1,-62.2%,–
CCOc1ccc2c(c1)C(c1ccc(C)cc1)=NNC(c1ccc(C)cc1)=N2,–,12.6 µM (active)
